# Data as given in PubChem BioAssay (Tox21).
# Values without a mark were called inactive. Records with an inconclusive call do not appear. A call without a number means that no potency is given here. Calls of active or inactive are those of the source. Unless noted, calls follow the shape of the dose curve; as a rule, active = well fitted curve in the direction sought with a large enough effect in the repeat runs; inconclusive = weak or mixed curves; inactive = no such curve, though single readings can be large; an effect the other way counts as inactive or inconclusive.
# Experiments:
# [1] = target: Estrogen receptor (Homo sapiens) (UniProt P03372); test: qHTS assay to identify small molecule agonists of the estrogen receptor alpha (ER-alpha) signaling pathway in the presence of an antagonist (AID 1259383; calls by dose curve; also: top concentration of the series differs between compounds; nearly all actives have a fitted effect of over 15% in size)
# Outline: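 ER-alpha agonism measured under antagonist challenge: 10.0nM ICI-182,780 (final) plus compound, 15 concentrations, 22hr, VM7Luc4E2 ERE-luciferase cells. Read by luminescence.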
# [2] = qHTS assay to identify small molecule agonists of the estrogen receptor alpha (ER-alpha) signaling pathway in the presence of an antagonist - cell viability counter screen (AID 1259386);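 also: series mostly up to about 92 µM; cells exposed to compounds for 22 h at 37 °C before the viability read; nearly all actives have a fitted effect of over 30% in size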
# Outline: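 Steps: 5-day stripped-FBS culture; seed and incubate 24hr; add ICI-182,780 (10.0nM final); pin 15-point compound titration; incubate 22hr at 37C; add CellTiter-Fluor at 21hr; read fluorescence.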
# [3] = target: Progesterone receptor (Homo sapiens) (UniProt P06401); test: qHTS assay to identify small molecule agonists of the progesterone receptor (PR) signaling pathway (AID 1346784; calls by dose curve; also: nearly all actives have a fitted effect of over 30% in size)
# Outline: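 Using charcoal-stripped serum (2%) to limit endogenous steroids, PR-UAS-bla HEK 293T cells received compounds for 16 hr at 37C after 6 hr plating; beta-lactamase FRET fluorescence was recorded following 2 hr substrate loading at room temperature.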
# [4] = qHTS assay to identify small molecule antagonists of the progesterone receptor (PR) signaling pathway - cell viability counter screen (AID 1346798); also: series mostly up to about 92 µM; nearly all actives have a fitted effect of over 50% in size
# Outline: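 ATP content as viability readout: CellTiter-Glo luminescence, 30 min room temperature, in PR-UAS-bla HEK293T cells after 16 hr compound/R5020 treatment at 37C and 5% CO2.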
# [5] = qHTS assay to identify small molecule agonists of the progesterone receptor (PR) signaling pathway - cell viability counter screen (AID 1346799; calls by dose curve; also: nearly all actives have a fitted effect of over 45% in size)
# Outline: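 Cytotoxicity in PR-bla HEK293T cells: 16 h compound, 37C; CellTiter-Glo added post-FRET read; luminescence after 30 min RT.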
# [6] = qHTS assay to identify small molecule antagonists of the TGF-beta/Smad signaling pathway - cell viability counter screen (AID 1346824); also: nearly all actives have a fitted effect of over 50% in size
# Outline: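 SBE-bla HEK 293T cells were plated overnight at 37 C, then given compounds in DMSO plus TGF-beta1 (added as 0.25 ng/mL solution) for 5 hr. After the bla read, CellTiter-Glo was added to the same wells and luminescence read after 30 min at room temperature.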
# [7] = qHTS assay to identify small molecule agonists of the TGF-beta/Smad signaling pathway - cell viability counter screen (AID 1346829); also: top concentration of the series differs between compounds; nearly all actives have a fitted effect of over 45% in size
# Outline: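 After overnight seating at 37 C and 5% CO2, reporter cells got compounds for 5 hr and FRET substrate for 2 hr; cell viability then came from CellTiter-Glo luminescence.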
# [8] = qHTS assay to identify small molecule agonists of the TGF-beta/Smad signaling pathway (AID 1346859; active = well fitted activation curve with a large enough effect in the signal ratio in the repeat runs, not every such curve was filed as active; the % refers to the signal ratio; also: series mostly up to about 77 µM)
# Outline: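 Stable Smad binding element-beta-lactamase HEK 293T cells; 5 hr compound exposure at 37 C under 5% CO2; 2 hr room-temperature substrate step; fluorescence excited at 405 nm, collected at 460 nm and 530 nm.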
# [9] = target: Thyrotropin-releasing hormone receptor (Homo sapiens) (UniProt P34981); test: qHTS assay to identify small molecule antagonists of the thyrotropin-releasing hormone receptor (TRHR) signaling pathway (AID 1346877; active = well fitted inhibition curve with a large enough effect in the repeat runs, not every such curve was filed as active; also: series mostly up to about 51 µM)
# Outline: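 Human TRHR in HEK293 cells; inhibition of the intracellular calcium rise triggered by 1 nM TRH was followed by fluorescence over 3 min. Compounds were run at 15 concentrations, three replicates each.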
# [10] = target: Thyrotropin-releasing hormone receptor (Homo sapiens) (UniProt P34981); test: qHTS assay to identify small molecule agonists of the thyrotropin-releasing hormone receptor (TRHR) signaling pathway (AID 1346891; calls by dose curve;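 also: HEK293 cells expressing TRHR with calcium dye readout; series mostly up to about 58 µM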)
# Outline: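 In 1536-format, 1500 TRHR-Hek293 cells per well grew 18 h, took up calcium dye for 2 h at 37 °C, received compound, and were read kinetically; 15-point titrations, triplicates.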
# [11] = Human pregnane X receptor (PXR) small molecule agonists, qHTS cell viability counter screen (AID 1346977); also: nearly all actives have a fitted effect of over 50% in size
# Outline: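 Readout is CellTiter-Fluor fluorescence from PXR-Luc HepG2 cells. Plated cells rested 5hr, then were treated with compounds for 24hr at 37C and 5% CO2, with reagent present during the last hour.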
# [12] = Caspase-3/7 induction in HepG2 cells by small molecules, qHTS assay (AID 1346978); also: nearly all actives have a fitted effect of over 15% in size
# Outline: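 Wild-type HepG2 cells (2,000/well) were settled 5 h at 37 C, 5% CO2, then exposed to compounds in DMSO for 17 h. Caspase-3/7 activity was read by luminescence 30 min after adding Caspase-Glo 3/7 reagent at room temperature.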
# [13] = Caspase-3/7 induction in CHO-K1 cells by small molecules, qHTS cell viability counter screen (AID 1346979); also: nearly all actives have a fitted effect of over 35% in size
# Outline: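 To flag cytotoxic compounds, treated CHO-K1 wild-type cells were given CellTiter-Fluor at 16hr and read fluorescently after 1hr at 37C; the caspase-3/7 luminescence was measured in these same wells.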
# [14] = Caspase-3/7 induction in CHO-K1 cells by small molecules, qHTS assay (AID 1346980); also: nearly all actives have a fitted effect of over 15% in size
# Outline: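 Wild-type cells were seeded at 1,500 per well and settled 5 hr at 37 C, 5% CO2, then exposed to DMSO-dissolved compounds for 17 hr. Caspase-Glo 3/7 reagent was added, and luminescence was read after 30min at room temperature.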
# [15] = Caspase-3/7 induction in HepG2 cells by small molecules, qHTS cell viability counter screen (AID 1346981); also: series mostly up to about 92 µM; nearly all actives have a fitted effect of over 30% in size
# Outline: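 The parent HepG2 line is plated at 2,000 cells per well and rested 5 hr before compound pinning from DMSO stocks. Following a 16-hr treatment at 37 C, a fluorogenic live-cell substrate (CellTiter-Fluor) reports viability after 1 hr.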
# [16] = target: Nuclear receptor subfamily 1 group I member 2 (Homo sapiens) (UniProt O75469); test: Human pregnane X receptor (PXR) small molecule agonists, qHTS assay (AID 1346982); also: nearly all actives have a fitted effect of over 35% in size
# Outline: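 After plating in 5% charcoal-stripped FBS and a 5 hr rest, PXR-Luc HepG2 cells received compounds in DMSO. Following 24 hr at 37 C, ONE-Glo was added and light output read.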
# [17] = qHTS assay to identify small molecule agonists or antagonists of the thyroid stimulating hormone receptor (TSHR) signaling pathway - wild type cell line counter screen (AID 1259384; calls by dose curve)
# Outline: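 Wild-type HEK293 cells were plated 18 h at 37 C/5% CO2, pin-dosed with compound plus Ro20-1724 medium, held 30 min at room temperature, then given cAMP-d2 and anti-cAMP-cryptate; fluorescence was read after 1 h. Fifteen concentrations, triplicate.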
# [18] = target: Nuclear receptor subfamily 1 group I member 2 (Rattus norvegicus) (UniProt Q9R1A7); test: Rat pregnane X receptor (rPXR) activation by small molecules, qHTS assay (AID 1346983); details: rPXR luciferase reporter cells, One-Glo luminescence, 24 h; max activation: hits give high values; also: nearly all actives have a fitted effect of over 20% in size; also: potency is read from the fitted curve at half-maximal effect
# Outline: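 Cell-based rPXR luciferase reporter assay, 2,000 cells per well, rested 5hr at 37 C before compound addition in DMSO, then 24 hr at 37 C. One-Glo reagent was added and luminescence read after 30 min at room temperature.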
# [19] = target: Progesterone receptor (Homo sapiens) (UniProt P06401); test: qHTS assay to identify small molecule antagonists of the progesterone receptor (PR) signaling pathway (AID 1346795; active = well fitted inhibition curve with a large enough effect in the signal ratio in the repeat runs, not every such curve was filed as active; the % refers to the signal ratio)
# Outline: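 Inhibition of R5020-induced (1 nM final) beta-lactamase reporter signal in PR-UAS-bla HEK293T cells was scored by FRET fluorescence after overnight (16 hr) compound treatment.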
# Nuclear receptor subfamily 1 group I member 2 (Rattus norvegicus), sequence (Q9R1A7 whole entry, looked up): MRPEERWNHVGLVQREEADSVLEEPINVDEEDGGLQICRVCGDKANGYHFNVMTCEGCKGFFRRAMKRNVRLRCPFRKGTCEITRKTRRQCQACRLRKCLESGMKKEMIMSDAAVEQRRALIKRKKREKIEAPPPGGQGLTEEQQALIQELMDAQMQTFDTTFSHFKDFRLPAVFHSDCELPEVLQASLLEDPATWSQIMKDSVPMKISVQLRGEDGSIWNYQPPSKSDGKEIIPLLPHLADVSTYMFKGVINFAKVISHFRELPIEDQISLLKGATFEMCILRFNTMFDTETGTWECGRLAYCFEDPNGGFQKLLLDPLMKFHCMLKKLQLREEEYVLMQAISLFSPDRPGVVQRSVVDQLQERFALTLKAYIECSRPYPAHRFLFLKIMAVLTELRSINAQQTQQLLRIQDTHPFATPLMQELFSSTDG
# Estrogen receptor (Homo sapiens), sequence (P03372 whole entry, looked up): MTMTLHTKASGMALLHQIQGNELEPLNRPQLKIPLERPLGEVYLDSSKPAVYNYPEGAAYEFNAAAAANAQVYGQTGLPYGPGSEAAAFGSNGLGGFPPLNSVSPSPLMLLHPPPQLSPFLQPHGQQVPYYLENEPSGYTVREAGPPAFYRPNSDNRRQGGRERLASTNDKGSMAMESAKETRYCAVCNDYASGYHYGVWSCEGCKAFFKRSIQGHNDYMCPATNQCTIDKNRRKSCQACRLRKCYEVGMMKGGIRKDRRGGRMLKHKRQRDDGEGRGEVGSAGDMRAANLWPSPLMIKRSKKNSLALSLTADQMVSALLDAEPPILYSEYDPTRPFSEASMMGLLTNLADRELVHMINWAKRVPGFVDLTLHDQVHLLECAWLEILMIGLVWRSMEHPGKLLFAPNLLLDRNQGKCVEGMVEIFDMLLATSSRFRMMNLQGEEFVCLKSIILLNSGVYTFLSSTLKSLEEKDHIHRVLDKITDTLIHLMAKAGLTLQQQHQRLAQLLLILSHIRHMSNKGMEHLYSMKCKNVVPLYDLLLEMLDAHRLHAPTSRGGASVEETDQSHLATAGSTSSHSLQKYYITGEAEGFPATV
# Nuclear receptor subfamily 1 group I member 2 (Homo sapiens), sequence (O75469 whole entry, looked up): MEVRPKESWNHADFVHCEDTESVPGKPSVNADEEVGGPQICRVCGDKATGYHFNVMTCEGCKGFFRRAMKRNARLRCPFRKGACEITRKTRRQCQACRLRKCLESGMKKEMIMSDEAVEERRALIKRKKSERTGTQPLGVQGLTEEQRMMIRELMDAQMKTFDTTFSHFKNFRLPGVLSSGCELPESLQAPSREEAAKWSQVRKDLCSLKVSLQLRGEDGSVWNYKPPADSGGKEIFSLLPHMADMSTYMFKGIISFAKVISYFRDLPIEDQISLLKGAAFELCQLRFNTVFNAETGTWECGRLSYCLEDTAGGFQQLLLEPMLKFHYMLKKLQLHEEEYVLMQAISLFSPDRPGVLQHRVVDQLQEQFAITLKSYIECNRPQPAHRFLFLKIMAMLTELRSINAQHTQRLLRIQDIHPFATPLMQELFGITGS
# Progesterone receptor (Homo sapiens), sequence (P06401 whole entry, looked up): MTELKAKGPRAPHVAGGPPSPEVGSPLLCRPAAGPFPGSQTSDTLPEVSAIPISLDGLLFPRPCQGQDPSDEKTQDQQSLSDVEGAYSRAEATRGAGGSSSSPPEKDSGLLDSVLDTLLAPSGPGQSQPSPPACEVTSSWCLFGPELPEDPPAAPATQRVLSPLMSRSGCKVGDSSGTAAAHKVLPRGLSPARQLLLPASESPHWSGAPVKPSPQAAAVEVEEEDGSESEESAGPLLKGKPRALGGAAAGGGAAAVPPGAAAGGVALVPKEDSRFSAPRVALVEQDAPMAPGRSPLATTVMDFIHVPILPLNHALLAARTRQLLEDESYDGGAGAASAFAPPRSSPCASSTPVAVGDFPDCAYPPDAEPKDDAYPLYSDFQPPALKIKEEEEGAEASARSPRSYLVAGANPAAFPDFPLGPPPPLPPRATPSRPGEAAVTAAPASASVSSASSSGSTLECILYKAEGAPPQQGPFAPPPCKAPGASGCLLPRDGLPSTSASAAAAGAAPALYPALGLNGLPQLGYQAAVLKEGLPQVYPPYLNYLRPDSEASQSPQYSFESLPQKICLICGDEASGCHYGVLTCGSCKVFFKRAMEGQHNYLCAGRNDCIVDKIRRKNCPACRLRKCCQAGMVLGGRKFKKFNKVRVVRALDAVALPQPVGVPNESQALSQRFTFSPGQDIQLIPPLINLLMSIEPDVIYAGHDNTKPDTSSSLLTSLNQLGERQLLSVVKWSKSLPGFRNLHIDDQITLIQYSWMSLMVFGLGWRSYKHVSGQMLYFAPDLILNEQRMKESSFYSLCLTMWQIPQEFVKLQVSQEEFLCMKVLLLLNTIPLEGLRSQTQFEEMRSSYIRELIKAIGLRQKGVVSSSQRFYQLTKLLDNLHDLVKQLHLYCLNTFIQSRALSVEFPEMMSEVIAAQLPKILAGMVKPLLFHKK
# Thyrotropin-releasing hormone receptor (Homo sapiens), sequence (P34981 whole entry, looked up): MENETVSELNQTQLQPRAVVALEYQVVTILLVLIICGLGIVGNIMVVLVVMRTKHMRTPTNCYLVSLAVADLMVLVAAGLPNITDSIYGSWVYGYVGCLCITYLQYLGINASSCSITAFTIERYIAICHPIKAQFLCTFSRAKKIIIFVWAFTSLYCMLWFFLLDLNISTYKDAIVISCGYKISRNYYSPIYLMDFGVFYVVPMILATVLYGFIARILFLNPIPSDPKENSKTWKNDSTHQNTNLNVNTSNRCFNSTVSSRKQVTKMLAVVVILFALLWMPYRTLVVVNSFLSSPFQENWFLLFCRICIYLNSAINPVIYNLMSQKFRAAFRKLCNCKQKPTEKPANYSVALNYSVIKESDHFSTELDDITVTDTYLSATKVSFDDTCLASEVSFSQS
structure (smiles),measurement,setting,value
BrCCOc1ccccc1,Potency,[1],inactive
same,outcome,[2],inactive
same,Potency,[3],inactive
same,outcome,[4],inactive
same,Potency,[5],inactive
same,outcome,[6],inactive
same,outcome,[7],inactive
same,outcome,[8],inactive
same,outcome,[9],inactive
same,Potency,[10],inactive
same,outcome,[11],inactive
same,outcome,[12],inactive
same,Potency,[13],inactive
same,outcome,[14],inactive
same,outcome,[15],inactive
same,Potency,[16],inactive
C[C@]12C=CC(=O)C=C1[C@@H](F)C[C@@H]1[C@@H]2[C@@H](O)C[C@@]2(C)[C@H]1CC[C@]2(O)C(=O)CO,Potency,[1],inactive
same,outcome,[17],inactive
same,outcome,[2],inactive
same,outcome,[4],inactive
same,Potency,[5],inactive
same,outcome,[6],inactive
same,outcome,[7],inactive
same,outcome,[8],inactive
same,outcome,[9],inactive
same,outcome,[11],inactive
same,outcome,[12],inactive
same,Potency,[13],inactive
same,outcome,[14],inactive
same,outcome,[15],inactive
same,Potency,[16],inactive
same,Potency,[18],12.6 µM (active)
O=C1CCCc2c(O)cccc21,Potency,[1],inactive
same,outcome,[2],inactive
same,Potency,[3],inactive
same,Potency,[19],inactive
same,Potency,[5],inactive
same,outcome,[6],inactive
same,outcome,[7],inactive
same,outcome,[8],inactive
same,outcome,[11],inactive
same,outcome,[12],inactive
same,Potency,[13],inactive
same,outcome,[14],inactive
same,outcome,[15],inactive
same,Potency,[16],inactive
COCCCOc1cc(C[C@@H](C[C@H](N)[C@@H](O)C[C@H](C(=O)NCC(C)(C)C(N)=O)C(C)C)C(C)C)ccc1OC,Potency,[1],inactive
same,outcome,[17],inactive
same,outcome,[2],inactive
same,Potency,[19],inactive
same,outcome,[4],inactive
same,Potency,[5],inactive
same,outcome,[6],inactive
same,outcome,[7],inactive
same,outcome,[8],inactive
same,outcome,[9],inactive
same,Potency,[10],inactive
same,outcome,[11],inactive
same,outcome,[12],inactive
same,Potency,[13],inactive
same,outcome,[14],inactive
same,outcome,[15],inactive
same,Potency,[16],inactive
O=P(O)(O)C(O)(Cc1cccnc1)P(=O)(O)O,Potency,[1],inactive
same,outcome,[2],inactive
same,Potency,[3],inactive
same,Potency,[5],inactive
same,outcome,[6],inactive
same,outcome,[7],inactive
same,outcome,[8],inactive
same,outcome,[11],inactive
same,outcome,[12],inactive
same,Potency,[13],inactive
same,outcome,[14],inactive
same,outcome,[15],inactive
same,Potency,[16],inactive
same,max activation,[18],-2.56%
CCCCN=C(N)N=C(N)N,Potency,[1],inactive
same,outcome,[17],inactive
same,outcome,[2],inactive
same,Potency,[3],inactive
same,Potency,[19],inactive
same,Potency,[5],inactive
same,outcome,[6],inactive
same,outcome,[8],inactive
same,outcome,[11],inactive
same,outcome,[12],inactive
same,Potency,[13],inactive
same,outcome,[14],inactive
same,outcome,[15],inactive
same,Potency,[16],inactive
same,max activation,[18],-2.74%
Cc1ccc(NC(N)=O)cc1,Potency,[1],inactive
same,outcome,[17],inactive
same,outcome,[2],inactive
same,Potency,[3],inactive
same,Potency,[19],inactive
same,Potency,[5],inactive
same,outcome,[6],inactive
same,outcome,[8],inactive
same,outcome,[9],inactive
same,Potency,[10],inactive
same,outcome,[11],inactive
same,outcome,[12],inactive
same,Potency,[13],inactive
same,outcome,[15],inactive
same,Potency,[16],inactive
CCCCCCCCCCCCCCCCN(C)C,activation,[1],0.651% [at 8.39 µM]
same,cAMP activity change,[17],-1.46% [at 8.39 µM]
same,"activity change, negative = cytotoxicity",[2],0.513% [at 8.39 µM]
same,"activity change, negative = cytotoxicity",[4],-0.0264% [at 8.39 µM]
same,"activity change, negative = cytotoxicity",[5],-6.19% [at 8.39 µM]
same,"viability change, negative = cytotoxic",[6],3.18% [at 6.97 µM]
same,"activity change, negative = cytotoxicity",[7],16.2% [at 6.97 µM]
same,activation,[8],0.329% [at 6.97 µM]
same,"activity change, negative = cytotoxicity",[11],1.81% [at 8.39 µM]
same,caspase activation,[12],0.737% [at 8.39 µM]
same,"activity change, negative = cytotoxicity",[13],-2.77% [at 8.39 µM]
same,"activity change, negative = cytotoxicity",[15],-1.8% [at 8.39 µM]
